According to PubChem BioAssay (NCATS):
Several values for one entry are separate records, joined by “and”; a condition that tells them apart may be missing. Equal entries are not always repeated. Records with an inconclusive call do not appear. Activity calls are given as the source filed them. Calls come from the whole dose curve; as a rule, active = well fitted curve in the direction sought with a large enough effect; inconclusive = small, poorly fitted or top-dose-only effect, or another doubt; inactive = no such curve, though single readings can be large; an effect the other way counts as inactive or inconclusive. Positions of bridges follow the written chain, without caps; N, C: chain ends. Non-standard residues stand in square brackets, D forms with d. Residues, ends and D or L forms follow the SMILES beside them. ξ: configuration not given here. *: point of attachment. Octanoyl(6-Me) = CCC(C)CCCCC(=O)*; ξThr(3R) = C[C@@H](O)C(N)C(=O)O; dDab = NCC[C@@H](N)C(=O)O; Dab = NCC[C@H](N)C(=O)O; Nva = CCC[C@H](N)C(=O)O; Cbz = O=C(OCc1ccccc1)*

Columns and labels:
[1] = qHTS Screen of the MIPE 4.0 Collection Against Ewings Sarcoma (TC32) (AID 1259256); note: nearly all actives have a fitted effect of over 45% in size
In short: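 Measured: ATP luminescence (CellTiter-Glo) 10 min after reagent addition, following 48 h drug treatment. Relative luciferase units converted to percent activity, with no-cell wells as full and DMSO wells as zero inhibition.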

[2] = P-glycoprotein substrates identified in KB-8-5-11 adenocarcinoma cell line, qHTS therapeutic library screen (AID 1346987); note: nearly all actives have a fitted effect of over 65% in size
In short: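 Luminescence from CellTiter-Glo, read 5 min after addition, quantified survival of KB-8-5-11 (P-gp-overexpressing) cells exposed to compounds for 72 h. AC50 was derived from concentration-response curves.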

[3] = NS1 protein of Zika virus - qHTS assay to identify small molecule inhibitors in human HEK 293 cells (AID 1347053); note: nearly all actives have a fitted effect of over 55% in size
In short: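 Readout was TR-FRET using paired anti-NS1 antibodies after 24 h infection of HEK 293 cells with ZIKV MR766 (MOI = 0.5). Compound preceded virus by 1 h; reduced signal reflects lower NS1 expression.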

[4] = qHTS of pediatric cancer cell lines to identify multiple opportunities for drug repurposing: Primary screen for TC32 cells (AID 1347089); note: nearly all actives have a fitted effect of over 60% in size
In short: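 TC32 cells, 500-1,000/well in growth medium, compound-treated 48 h at 37 °C; viability from CellTiter-Glo luminescence. Primary screen: MIPE 11-point (0.78 nM–46 µM final), NPC 8-point (0.59 nM–46 µM final); confirmatory at 11-point dilutions.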

[5] = qHTS of pediatric cancer cell lines to identify multiple opportunities for drug repurposing: Primary screen for DAOY cells (AID 1347090); note: nearly all actives have a fitted effect of over 55% in size
In short: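 Eight- or eleven-point concentration series, 48 h treatment at 37 degrees C in growth media; readout CellTiter-Glo luminescence. Potency and efficacy were taken from the concentration-response curves.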

Measured: Potency
Potency is the fitted concentration of half-maximal effect.

c1ccc2c(Oc3nc(Nc4ccc(N5CCOCC5)cc4)c4ncn(C5CCCCC5)c4n3)cccc2c1
inactive: all assays above

Cc1ccc2nc(NCCN)c3ncc(C)n3c2c1
active: [1] 4690 nM | [2] 4.18 µM and 6.51 µM | [3] 26400 nM | [4] 23400 nM | [5] 14800 nM

O=C(CN1C(=O)C2(CCCC2)NC[C@H]1c1cc(F)cc(F)c1)Nc1ccc2c(c1)C[C@@]1(C2)C(=O)Nc2ncccc21
inactive: all assays above

C[C@@H]1CC[C@@]2(OC1)OC1CC3C4CC=C5CC(O)CCC5(C)C4CCC3(C)C1[C@@H]2C (stereo not given in full)
inactive: all assays above

O=C1NC(=O)C(=Cc2ccc3nccc(-c4ccncc4)c3c2)S1
active: [1] 74.3 nM | [2] 418 nM | [3] 743 nM | [4] 523 nM | [5] 235 nM

O=C1NC(O)CCN1[C@@H]1O[C@H](CO)[C@H](O)[C@H]1O (stereo not given in full)
inactive: all assays above

COc1ccc(Nc2cc(-c3cnc(N)nc3)nc(N3CCOCC3)n2)cn1
active: [1] 5260 nM | [2] 1480 nM | [3] 16600 nM | [4] 4660 nM | [5] 4690 nM

NC(=O)c1ncn([C@@H]2O[C@H](CO)[C@@H](O)[C@@H]2O)c1O
inactive: all assays above

CC[C@]12C=CCN3CC[C@@]4(c5cc([C@@]6(C(=O)OC)C[C@H]7C[C@@H](C(C)(F)F)CN(Cc8c6[nH]c6ccccc86)C7)c(OC)cc5N(C)[C@H]4[C@@](O)(C(=O)OC)[C@H]1OC(C)=O)[C@@H]32
active: [2] 743 nM | [3] 7430 nM | [4] 58.7 nM | [5] 29.6 nM
inactive: [1]

Cc1cnc(Nc2ccc(N3CCN(C)CC3)cc2)nc1Nc1cccc(S(=O)(=O)NC(C)(C)C)c1
active: [1] 2350 nM | [2] 11.8 µM and 7.31 µM | [3] 16600 nM | [4] 10400 nM | [5] 14800 nM

C[C@H](CCC(=O)O)[C@H]1CCC2C3C[C@H](O)[C@@H]4C[C@H](O)CC[C@]4(C)C3CC[C@@]21C (stereo not given in full)
inactive: all assays above

CC(=O)NC(CS)C(=O)O (stereo not given)
inactive: all assays above

CN[C@H]1[C@@H](O)[C@@H]2O[C@@H]3O[C@H](C)CC(=O)[C@]3(O)O[C@@H]2[C@@H](NC)[C@H]1O
active: [1] 1050 nM | [4] 13100 nM | [5] 296 nM
inactive: [2] | [3]

COc1cc(OC)c(NC(=O)Nc2cc(C)on2)cc1Cl
inactive: all assays above

N[C@H]1CN(c2c(F)cc3c(=O)c(C(=O)O)cn(C4C[C@@H]4F)c3c2Cl)CC12CC2 (stereo not given in full)
active: [1] 3.3 nM
inactive: all other assays above

C=CC(=O)Nc1ccc2ncnc(Nc3ccc(OCc4cccc(F)c4)c(Cl)c3)c2c1
active: [1] 833 nM | [2] 23.5 µM and 16.4 µM | [3] 10500 nM | [4] 4660 nM | [5] 46.9 nM

CC(C)N(CC[C@H](c1ccccc1)c1cc(CO)ccc1O)C(C)C
inactive: all assays above

C[C@H](O)[C@@H]1C(=O)N2C(C(=O)O)=C(S[C@@H]3CN[C@H](CNS(N)(=O)=O)C3)[C@@H](C)[C@@H]12
inactive: all assays above

Cc1ccccc1C(=O)Nc1ccc(C(=O)N2CCCC(O)c3cc(Cl)ccc32)c(C)c1 (stereo not given)
inactive: all assays above

CCC[C@@H](C=O)NC(=O)[C@H](CC(C)C)NC(=O)[C@H](CC(C)C)NC(=O)OCc1ccccc1 (Cbz-Leu-Leu-[Nva]-aldehyde)
active: [1] 1050 nM | [2] 7430 nM | [3] 3320 nM | [4] 3700 nM | [5] 935 nM

O=[N+]([O-])c1cn2c(n1)OC[C@@H](OCc1ccc(OC(F)(F)F)cc1)C2
active: [1] 8330 nM
inactive: all other assays above

N#CNC(=NCCCCCCOc1ccc(Cl)cc1)Nc1ccncc1
active: [2] 4.2 nM | [4] 3.3 nM | [5] 14800 nM
inactive: [1] | [3]

C[C@@H](NCc1cc2ccccc2[nH]1)c1cccc2ccccc12
inactive: all assays above

CC(C)(C)[N+]([O-])=Cc1ccc(S(=O)(=O)O)cc1S(=O)(=O)O
inactive: all assays above

CCN(C(=O)c1c(O)c2c(Cl)cccc2n(C)c1=O)c1ccccc1
inactive: all assays above

CC1(C)CC(O)CC(C)(C)N1[O]
inactive: all assays above

COC(=O)C=CC(=O)OC
active: [1] 14800 nM | [5] 1870 nM
inactive: all other assays above

CC(C)OC(=O)[C@H](C)N[P@](=O)(OC[C@H]1O[C@@H](n2ccc(=O)[nH]c2=O)[C@](C)(F)[C@H]1O)Oc1ccccc1
inactive: all assays above

C[C@H](NC(=O)[C@@H](O)c1cc(F)cc(F)c1)C(=O)N[C@@H]1C(=O)N(C)c2ccccc2-c2ccccc21
inactive: all assays above

CCc1cnn2c(NCc3ccc[n+]([O-])c3)cc(N3CCCC[C@@H]3CCO)nc12
active: [1] 23.5 nM | [2] 235 nM | [3] 148 nM | [4] 131 nM | [5] 37.2 nM

Nc1nc2c(c(=O)[nH]1)N(C=O)[C@H](CNc1ccc(C(=O)N[C@@H](CCC(=O)O)C(=O)O)cc1)CN2
inactive: all assays above

CCCCCCCN(CC)CCCC(O)c1ccc(NS(C)(=O)=O)cc1 (stereo not given)
inactive: all assays above

CC(C)C[C@@H](C=O)NC(=O)[C@H](CC(C)C)NC(=O)[C@H](CC(C)C)NC(=O)OCc1ccccc1 (Cbz-Leu-Leu-Leu-aldehyde)
active: [1] 372 nM | [2] 5260 nM | [3] 1660 nM | [4] 2340 nM | [5] 743 nM

Cc1cc(-c2nnc3n2CCCCC3)c(C)n1-c1ccccc1
active: [1] 18700 nM
inactive: all other assays above

Cc1ccc(O)c(C(CCN(C(C)C)C(C)C)c2ccccc2)c1 (stereo not given)
inactive: all assays above

Cc1cc(O)c2c(c1)C(=O)c1cccc(O)c1C2=O
inactive: all assays above

O=C(O)CCCCCC(=O)NN=C1CCCC1
inactive: all assays above

CCC(C=C[C@@H]1OC(=O)C=C[C@H]1C)=C[C@H](C)CC=CC(C)=C[C@@H](C)C(=O)[C@@H](C)[C@H](O)[C@@H](C)CC(C)=CC(=O)O
active: [1] 13.9 nM | [2] 196 nM | [3] 124 nM | [4] 77.7 nM | [5] 78.2 nM

CS[C@H]1SC[C@@H]2C(=O)N(C)[C@H](C(C)C)C(=O)OC[C@H](NC(=O)c3cnc4ccccc4n3)C(=O)N[C@H](C)C(=O)N(C)[C@@H]1C(=O)N(C)[C@H](C(C)C)C(=O)OC[C@H](NC(=O)c1cnc3ccccc3n1)C(=O)N[C@H](C)C(=O)N2C
active: [1] 1.9 nM | [2] 590 nM | [3] 16.6 nM | [4] 9.3 nM | [5] 7.4 nM

C[C@H]1O[C@H](O[C@H]2[C@H](O)[C@@H](O)[C@@H](O[C@H]3[C@H](O)[C@@H](O)C(O)O[C@H]3CO)O[C@H]2CO)[C@H](O)[C@@H](O)[C@H]1N[C@H]1C=C(CO)[C@@H](O)[C@H](O)[C@@H]1O (stereo not given in full)
inactive: all assays above

c1coc(CNc2ncnc3nc[nH]c23)c1
inactive: all assays above

COc1ccc(C[C@@H](C)[C@@H](C)Cc2ccc(OC)c(OC)c2)cc1OC
inactive: [1]
active: [2] 7430 nM | [3] 833 nM | [4] 9300 nM | [5] 235 nM

CCC(C)CCCCC(=O)N[C@@H](CCN)C(=O)NC(C(=O)N[C@H](CCN)C(=O)N[C@@H]1CCNC(=O)C([C@@H](C)O)NC(=O)[C@@H](CCN)NC(=O)[C@@H](CCN)NC(=O)[C@@H](CC(C)C)NC(=O)[C@H](Cc2ccccc2)NC(=O)[C@H](CCN)NC1=O)[C@@H](C)O (stereo partly drawn) ({Octanoyl(6-Me)}-[Dab][ξThr(3R)][dDab][dDab][Dab]F[dL][dDab][dDab][ξThr(3R)]; lactam 4-C)
inactive: all assays above

Cn1cc(C[C@@H](N)C(=O)O)c2ccccc21
inactive: all assays above

CC(Cc1ccc(O)c(O)c1)(NN)C(=O)O (stereo not given)
active: [1] 23500 nM
inactive: all other assays above

C=C[C@@H]1CN2CCC1C[C@H]2[C@H](O)c1ccnc2ccc(OC)cc12 (stereo not given in full)
inactive: all assays above

C[C@@]12C(=O)OC(=O)[C@@]1(C)C1CCC2O1
active: [1] 2640 nM | [2] 5260 nM | [3] 3720 nM | [4] 13100 nM | [5] 2960 nM
